In PubChem BioAssay (NCATS):
Unmarked numbers belong to inactive results. Records with an inconclusive call do not appear. Entries that show only a call come without a potency. Calls of active or inactive are those of the source. Unless noted, the call rests on the fitted dose curve; in most records, active means well fitted curve in the direction sought with a large enough effect; inconclusive means small, poorly fitted or top-dose-only effect, or another doubt; inactive means no such curve, though single readings can be large; an effect the other way counts as inactive or inconclusive.

Tests used:
[1] = qHTS to identify inhibitors of the type 1 interferon - major histocompatibility complex class I in skeletal muscle: primary screen against the NCATS Mechanism Interrogation Plate v5.0 (MIPE) Libary (AID 1347411); further: nearly all actives have a fitted effect of over 65% in size; further: potency means the concentration at half of the fitted maximal effect
Procedure, shortened: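 HLA-B HiBit myoblasts, dexamethasone-free medium + 4 ng/ml IFN-b, 24 h compound, 11-pt 1:3 from 46 uM final. Readout: Nano-Glo HiBiT lytic luminescence after 10 min lysis, RT.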

[2] = target: Calcium and integrin-binding protein 1 (Homo sapiens) (UniProt Q99828); experiment: Primary qHTS for Identification of Calcium Integrin Binding Protein 1 (CIB1) Competitor (AID 1508620);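 further: GST tagged CIB1 binding a fluorescein labelled alphaIIb integrin peptide tracer; top concentration of the series differs between compounds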
Calcium and integrin-binding protein 1 (Homo sapiens), sequence (Q99828 whole entry, looked up): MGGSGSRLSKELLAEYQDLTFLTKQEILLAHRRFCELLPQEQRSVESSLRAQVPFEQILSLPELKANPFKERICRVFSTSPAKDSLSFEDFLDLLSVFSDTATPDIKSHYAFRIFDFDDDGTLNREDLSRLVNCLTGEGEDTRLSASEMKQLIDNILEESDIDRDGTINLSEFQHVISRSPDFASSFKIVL
Procedure, shortened: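 Fluorescence polarization competition: CIB1-GST (1 uM final) preincubated with compound 15 min at room temperature, then FITC-labeled alphaIIb peptide (100 nM final) added for another 15 min. Polarization read at Ex 480/Em 540.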

[3] = Primary qHTS for small molecule stabilizers of the endoplasmic reticulum resident proteome: Secreted ER Calcium Modulated Protein (SERCaMP) assay (AID 1508630)
Procedure, shortened: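 The SH-SY5Y reporter protocol was run at 3 concentrations up to 38.3 uM (primary) or 11 concentrations (follow-up): 16 h compound, 100 nM thapsigargin for 4 h, then extracellular luciferase luminescence.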

[4] = qHTS for inhibitors of adenylyl cyclases using a fission yeast platform: a pilot screen against the NCATS LOPAC library (AID 1347410)
Procedure, shortened: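 Read-out: fbp1-GFP fluorescence by laser scanning cytometry (488 nm laser), a gain of signal when AC/cAMP-PKA signalling is inhibited. Strain CHP2027 expressing AC9, GNAS and PDE4D2; compounds at up to 57 µM; 18 h, 30C.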

[5] = target: Protein phosphatase 1D (Homo sapiens) (UniProt O15297); experiment: RapidFire Mass Spectrometry qHTS Assay for Modulators of WT P53-Induced Phosphatase 1 (WIP1) (AID 1347424);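 further: amount of dephosphorylated VEPPL-S-QETFS peptide product formed by WIP1; series mostly up to about 63 µM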
Protein phosphatase 1D (Homo sapiens), sequence (O15297 whole entry, looked up): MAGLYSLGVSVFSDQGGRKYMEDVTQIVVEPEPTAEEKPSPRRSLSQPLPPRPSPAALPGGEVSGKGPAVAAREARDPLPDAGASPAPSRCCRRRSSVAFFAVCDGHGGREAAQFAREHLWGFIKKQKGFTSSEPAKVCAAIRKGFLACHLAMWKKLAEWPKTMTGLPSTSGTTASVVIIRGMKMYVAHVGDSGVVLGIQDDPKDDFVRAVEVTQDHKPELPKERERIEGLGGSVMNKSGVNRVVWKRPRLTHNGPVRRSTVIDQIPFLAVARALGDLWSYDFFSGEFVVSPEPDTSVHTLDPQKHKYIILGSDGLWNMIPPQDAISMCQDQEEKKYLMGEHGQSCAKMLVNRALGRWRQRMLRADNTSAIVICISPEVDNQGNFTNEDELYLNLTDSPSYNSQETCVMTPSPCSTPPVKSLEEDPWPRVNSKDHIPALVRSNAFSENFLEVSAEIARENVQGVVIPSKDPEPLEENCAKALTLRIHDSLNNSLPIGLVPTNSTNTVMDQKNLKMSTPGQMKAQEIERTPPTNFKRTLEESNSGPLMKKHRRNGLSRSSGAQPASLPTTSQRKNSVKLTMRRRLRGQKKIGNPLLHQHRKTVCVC
Procedure, shortened: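 Mass-spectrometric measurement of dephosphorylated peptide after a 5 min room-temperature reaction of 10 nM WIP1 with 2 uM phosphopeptide, following 1 h compound preincubation in 30 mM MgCl2 buffer.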

[6] = target: Protein phosphatase 1D (Homo sapiens) (UniProt O15297); experiment: Rhodamine-PBP qHTS Assay for Modulators of WT P53-Induced Phosphatase 1 (WIP1) (AID 1347425)
Procedure, shortened: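 Read-out: Rhodamine-PBP fluorescence (ex 525/em 598 nm) for released Pi, read each minute for 11 min after adding 10 uM VEPPL-pS-QETFS; signal taken as f1 minus pre-substrate f0. Enzyme 5 nM WIP1 with 1 hr room-temperature compound preincubation.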

[7] = Primary qHTS for inhibitors of La Crosse Virus (LACV) - induced cell death in SH-SY5Y cells (AID 1508616);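 further: top concentration of the series differs between compounds; higher means more rescue of cells from virus-induced death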
Procedure, shortened: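 Cytopathicity rescue screen: compounds pinned onto SH-SY5Y cells, which are then infected with LACV (MOI 0.01) and held 6 days at 37C. Percent activity is scaled between infected DMSO control and uninfected DMSO control.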

[8] = A High-Content qHTS Against Drug Library for the Identification of Small Molecules that Inhibit DYT1 Early Onset Primary Dystonia-Associated Cell Pathology (AID 1645839; calls by dose curve; further: series mostly up to about 46 µM)
Procedure, shortened: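 Induced EGFP-delE TorsinA cells are imaged after 48 h of compound treatment. Punctate fusion-protein distribution gives the %pathology value, while nuclei counts flag toxicity. Wild-type EGFP-hTOR1A cells define the normal pattern.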

[9] = Validation qHTS assay for inhibitors of Activation Induced Cytidine Deaminase (AID): UDG Counterscreen signal (AID 1347427)
Procedure, shortened: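 Fluorescence at 560 nm excitation, 665 nm emission reports UDG signal after 250 mM NaOH (2x) addition and 30 min. Enzymes (AID 1 uM, UDG 2 U/mL, at 4/3x) preincubated 10 min with compound, then 4 h with 4x 250 nM DJC20/DJC23 substrate at room temperature.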

**Q.** Which results are given for `CC1(C)CNc2cc(NC(=O)c3cccnc3NCc3ccncc3)ccc21`?
**A.** Potency [1]: inactive; outcome [2]: inactive; Potency [3]: inactive

**Q.** With `Cc1n[nH]c(C)c1Cc1sc2c(c1C(=O)N1C[C@H](O)CO1)c(=O)n(C)c(=O)n2CC(C)C` as the compound, how does the Potency [1] read?
**A.** inactive

**Q.** What about the outcome [2] of the same compound?
**A.** inactive

**Q.** What does the source list for `Cc1cc2c(F)c(Oc3ncnn4cc(OC[C@@H](C)O)c(C)c34)ccc2[nH]1`?
**A.** Potency [1]: inactive; outcome [2]: inactive; Potency [3]: inactive

**Q.** Which results are given for `CC(C)OC(=O)C1=CN(C(=O)c2ccc(F)c(F)c2)CC(C)(C)c2c1[nH]c1ccccc21`?
**A.** Potency [1]: inactive; outcome [2]: inactive; Potency [3]: inactive

**Q.** With `O=c1ncn2nc(Sc3ccc(F)cc3F)ccc2c1-c1c(Cl)cccc1Cl` as the compound, how does the Potency [1] read?
**A.** inactive

**Q.** Which Potency [1] does the source give for `C[C@]1(c2nc3c(C(N)=O)cccc3[nH]2)CCCN1` here?
**A.** inactive

**Q.** And the outcome [2]?
**A.** inactive

**Q.** And the Potency [3]?
**A.** inactive

**Q.** What does the source list for `Cn1c(=O)c(F)c(Nc2ccc(I)cc2F)c2c(=O)n(C[C@@H](O)CO)cnc21`?
**A.** Potency [1]: inactive; outcome [2]: inactive; Potency [3]: inactive

**Q.** Which Potency [1] does the source give for `CS(=O)(=O)c1ccc(C(=O)Nc2ccc(Cl)c(-c3ccccn3)c2)c(Cl)c1` here?
**A.** inactive

**Q.** What about the outcome [2] of the same compound?
**A.** inactive

**Q.** What does the source list for `CCN(c1ccccc1)c1cc(NC)[n+](C)c(C)n1`?
**A.** Potency [1]: inactive; outcome [2]: inactive; Potency [3]: inactive

**Q.** Which Potency [1] does the source give for `Nc1cccc(S(=O)(=O)N2CCCN(S(=O)(=O)c3ccc4c(c3)OCCO4)CC2)c1` here?
**A.** inactive

**Q.** What about the outcome [2] of the same compound?
**A.** inactive

**Q.** What does the source list for `N#CC[C@H](C1CCCC1)n1cc(-c2ncnc3[nH]ccc23)cn1`?
**A.** Potency [1]: inactive; outcome [2]: inactive; Potency [3]: inactive

**Q.** What does the source list for `CC[C@@H](C)[C@H](NC(=O)[C@H](CC1CCCCC1)NC(=O)c1ccno1)C(=O)N1CCC2(CCc3ccccc32)CC1`?
**A.** Potency [1]: inactive; outcome [2]: inactive; Potency [3]: inactive

**Q.** With `CC(C)(C)OC(=O)CN(Cc1ccc(Cl)cc1)Cc1ccc([N+](=O)[O-])s1` as the compound, how does the Potency [1] read?
**A.** inactive

**Q.** And the outcome [2]?
**A.** inactive

**Q.** What does the source list for `Cc1cnc(NC(=O)C2=C(O)c3ccccc3S(=O)(=O)N2C)s1`?
**A.** outcome [4]: inactive; Potency [5]: inactive; outcome [6]: inactive; outcome [7]: inactive; Potency [8]: inactive

**Q.** Which results are given for `CNC(=O)c1ccc(N2C(=S)N(c3ccc(C#N)c(C(F)(F)F)c3)C(=O)C2(C)C)cc1F`?
**A.** Potency [1]: inactive; outcome [2]: inactive; Potency [3]: inactive

**Q.** Which Potency [1] does the source give for `COc1c(Cl)cc2c([nH]c3cnccc32)c1NC(=O)c1cccnc1C` here?
**A.** 26.2 µM (active)

**Q.** And the outcome [2]?
**A.** inactive

**Q.** And the Potency [3]?
**A.** inactive

**Q.** Which Potency [1] does the source give for `Fc1ccc(Cl)cc1-c1nc(Nc2ccncc2)c2nccnc2n1` here?
**A.** inactive

**Q.** With `Nc1ncnc2nc(-c3ccc(N4CCOCC4)nc3)cc(-c3cccc(Br)c3)c12` as the compound, how does the Potency [1] read?
**A.** inactive

**Q.** What about the outcome [9] of the same compound?
**A.** inactive

**Q.** What about the outcome [7] of the same compound?
**A.** inactive

**Q.** And the outcome [2]?
**A.** inactive

**Q.** Which results are given for `COc1ccccc1[C@H](c1cccc2ccccc12)[C@@](C)(C#N)C(=O)N1CCC(c2cccc(C(F)(F)F)c2)CC1`?
**A.** Potency [1]: inactive; outcome [2]: inactive

**Q.** Which Potency [8] does the source give for `C#Cc1cccc(Nc2ncnc3cc(OCCOC)c(OCCOC)cc23)c1` here?
**A.** inactive

**Q.** Which Potency [8] does the source give for `Cn1cnc2c(F)c(Nc3ccc(Br)cc3Cl)c(C(=O)NOCCO)cc21` here?
**A.** inactive

**Q.** Which results are given for `Cc1csc(NC(=O)c2sc3nc4c(c(C(F)(F)F)c3c2N)CCC4)n1`?
**A.** outcome [2]: inactive; Potency [3]: inactive

**Q.** What does the source list for `CCCS(=O)(=O)Nc1ccc(F)c(C(=O)c2c[nH]c3ncc(-c4ccc(Cl)cc4)cc23)c1F`?
**A.** outcome [2]: inactive; Potency [3]: inactive

**Q.** For `Cc1c(CN2CCN(C(=O)C(C)C)CC2)sc2c(N3CCOCC3)nc(-c3cnc(N)nc3)nc12`, which outcome [2] is on record?
**A.** inactive

**Q.** What about the Potency [3] of the same compound?
**A.** inactive

**Q.** Which outcome [2] does the source give for `COc1ccc2c3n(c(=NC(=O)c4cccnc4)nc2c1OC)CCN3` here?
**A.** inactive

**Q.** And the Potency [3]?
**A.** inactive

**Q.** For `COc1ccc(C2=N[C@H](c3ccc(Cl)cc3)[C@H](c3ccc(Cl)cc3)N2C(=O)N2CCNC(=O)C2)c(OC(C)C)c1`, which outcome [2] is on record?
**A.** inactive

**Q.** And the Potency [3]?
**A.** inactive

**Q.** Which outcome [2] does the source give for `O=C(Nc1cccnc1)N1CCC(Cc2cccc(Oc3ccc(C(F)(F)F)cn3)c2)CC1` here?
**A.** inactive

**Q.** What about the Potency [3] of the same compound?
**A.** inactive

**Q.** For `CO[C@@H]1[C@H](N(C)C(=O)c2ccccc2)C[C@H]2O[C@]1(C)n1c3ccccc3c3c4c(c5c6ccccc6n2c5c31)C(=O)NC4`, which Potency [3] is on record?
**A.** inactive

**Q.** Which Potency [3] does the source give for `Cc1cc(C=c2sc3nc4ccccc4n3c2=O)c(C)n1-c1ccccc1` here?
**A.** inactive
